Source: PubChem BioAssay AID1159580 (chemical genetic matrix, 2015)
Hit rate of the full screen: of about 5,500 compounds, about 2,000 (36%) were called active. Roughly 18% stayed inconclusive and do not appear here. No stated cut-off is given here; in the data, active means normalized growth mostly below about 0.91 (no sharp cut-off); inconclusive means no clear call, values can overlap the other calls; inactive means mostly above about 0.92. The list shows a part of the results.

Experiment: chemical genetic growth profiling, strain panel (AID 1159580);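 further: tested at 20 µM; growth read once vehicle control cultures reached saturation at 30 °C; 1 = growth at the plate median or of vehicle wells; lower values mean less growth of the strain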
Conditions: growth OD

Measured: normalized growth

CCCc1nc(C(C)(C)O)c(C(=O)OCc2oc(=O)oc2C)n1Cc1ccc(-c2ccccc2-c2nn[nH]n2)cc1
inactive: S. cerevisiae deletion strains, locus YKL009W, strain mrt4, active compounds read low 0.957 | S. cerevisiae deletion strains, locus YKL068W, active compounds read low 0.988 | S. cerevisiae deletion strains, locus YKL085W, strain MDH1 (second series), active compounds read low 0.98 | S. cerevisiae deletion strains, locus YKL085W, strain MDH1, active compounds read low 0.98 | S. cerevisiae deletion strains, locus YKL160W, strain elf1, active compounds read low 0.994 | S. cerevisiae deletion strains, locus YKL190W, strain CNB1, active compounds read low 1.01 | S. cerevisiae deletion strains, locus YKR001C, strain vps1, active compounds read low 0.985 | S. cerevisiae deletion strains, locus YKR026C, strain gcn3, active compounds read low 0.976 | S. cerevisiae deletion strains, locus YKR091W, strain srl3, active compounds read low 0.981 | S. cerevisiae deletion strains, locus YLL001W, strain dnm1, active compounds read low 0.972 | S. cerevisiae deletion strains, locus YLL026W, active compounds read low 0.958 | S. cerevisiae deletion strains, locus YLL041C, strain sdh2, active compounds read low 0.972 | S. cerevisiae deletion strains, locus YLR027C, strain aat2, active compounds read low 0.984 | S. cerevisiae deletion strains, locus YLR039C, strain RIC1, active compounds read low 0.981 | S. cerevisiae deletion strains, locus YLR058C, strain SHM2, active compounds read low 0.988 | S. cerevisiae deletion strains, locus YLR102C, strain apc9, active compounds read low 0.989 | S. cerevisiae deletion strains, locus YLR113W, strain HOG1, active compounds read low 0.987 | S. cerevisiae deletion strains, locus YLR221C, strain rsa3, active compounds read low 1.02 | S. cerevisiae deletion strains, locus YLR258W, strain gsy2, active compounds read low 0.977 | S. cerevisiae deletion strains, locus YLR262C, strain YPT6 (second series), active compounds read low 0.962 | S. cerevisiae deletion strains, locus YLR262C, strain YPT6, active compounds read low 0.987 | S. cerevisiae deletion strains, locus YLR268W, strain sec22, active compounds read low 0.971 | S. cerevisiae deletion strains, locus YLR320W, strain mms22, active compounds read low 1.01 | S. cerevisiae deletion strains, locus YLR330W, strain CHS5, active compounds read low 0.995 | S. cerevisiae deletion strains, locus YLR342W, strain FKS1 (second series), active compounds read low 0.977 | S. cerevisiae deletion strains, locus YLR342W, strain FKS1, active compounds read low 0.978 | S. cerevisiae deletion strains, locus YLR357W, strain rsc2, active compounds read low 0.985 | S. cerevisiae deletion strains, locus YLR370C, strain arc18, active compounds read low 0.947 | S. cerevisiae deletion strains, locus YLR371W, strain rom2, active compounds read low 0.985 | S. cerevisiae deletion strains, locus YLR384C, strain iki3, active compounds read low 0.977 | S. cerevisiae deletion strains, locus YLR418C, strain cdc73, active compounds read low 0.952 | S. cerevisiae deletion strains, locus YML016C, strain PPZ1, active compounds read low 0.993 | S. cerevisiae deletion strains, locus YML032C, strain rad52, active compounds read low 0.993 | S. cerevisiae deletion strains, locus YML120C, strain ndi1, active compounds read low 0.97 | S. cerevisiae deletion strains, locus YML124C, strain tub3, active compounds read low 0.984 | S. cerevisiae deletion strains, locus YMR058W, strain fet3, active compounds read low 0.965 | S. cerevisiae deletion strains, locus YMR078C, strain ctf18, active compounds read low 0.99 | S. cerevisiae deletion strains, locus YMR125W, strain sto1, active compounds read low 0.932 | S. cerevisiae deletion strains, locus YMR129W, active compounds read low 0.97 | S. cerevisiae deletion strains, locus YMR205C, strain PFK2, active compounds read low 0.976 | S. cerevisiae deletion strains, locus YMR223W, strain ubp8, active compounds read low 0.995 | S. cerevisiae deletion strains, locus YMR231W, strain pep5, active compounds read low 0.967 | S. cerevisiae deletion strains, locus YMR263W, strain SAP30, active compounds read low 1.02 | S. cerevisiae deletion strains, locus YMR307W, strain GAS1, active compounds read low 0.894 | S. cerevisiae deletion strains, locus YNL067W, strain RPL9B, active compounds read low 1.03 | S. cerevisiae deletion strains, locus YNL071W, strain lat1, active compounds read low 0.977 | S. cerevisiae deletion strains, locus YNL128W, strain TEP1, active compounds read low 1.02 | S. cerevisiae deletion strains, locus YNL153C, strain GIM3, active compounds read low 0.996 | S. cerevisiae deletion strains, locus YNL183C, strain NPR1, active compounds read low 0.963 | S. cerevisiae deletion strains, locus YNL209W, strain ssb2, active compounds read low 0.971 | S. cerevisiae deletion strains, locus YNL233W, strain BNI4, active compounds read low 0.992 | S. cerevisiae deletion strains, locus YNL248C, strain rpa49, active compounds read low 0.969 | S. cerevisiae deletion strains, locus YNL250W, strain rad50, active compounds read low 0.992 | S. cerevisiae deletion strains, locus YNL271C, strain bni1, active compounds read low 0.992 | S. cerevisiae deletion strains, locus YNL298W, strain CLA4, active compounds read low 0.975 | S. cerevisiae deletion strains, locus YNL307C, strain MCK1, active compounds read low 0.992 | S. cerevisiae deletion strains, locus YNL322C, strain KRE1 (second series), active compounds read low 0.972 | S. cerevisiae deletion strains, locus YNL322C, strain KRE1, active compounds read low 0.997 | S. cerevisiae deletion strains, locus YNR049C, strain mso1, active compounds read low 0.968 | S. cerevisiae deletion strains, locus YNR052C, strain pop2, active compounds read low 0.99 | S. cerevisiae deletion strains, locus YOL006C, strain TOP1, active compounds read low 0.998 | S. cerevisiae deletion strains, locus YOL012C, strain htz1 1.03 | S. cerevisiae deletion strains, locus YOL147C, strain pex11, active compounds read low 0.998 | S. cerevisiae deletion strains, locus YOR001W, strain rrp6, active compounds read low 0.943 | S. cerevisiae deletion strains, locus YOR061W, strain CKA2, active compounds read low 0.989 | S. cerevisiae deletion strains, locus YOR069W, strain VPS5, active compounds read low 0.994 | S. cerevisiae deletion strains, locus YOR070C, strain gyp1, active compounds read low 0.992 | S. cerevisiae deletion strains, locus YOR080W, strain dia2, active compounds read low 0.964 | S. cerevisiae deletion strains, locus YOR083W, strain WHI5, active compounds read low 0.993 | S. cerevisiae deletion strains, locus YOR106W, strain vam3, active compounds read low 0.969 | S. cerevisiae deletion strains, locus YOR136W, strain idh2, active compounds read low 0.986 | S. cerevisiae deletion strains, locus YOR144C, strain elg1, active compounds read low 0.985 | S. cerevisiae deletion strains, locus YOR184W, strain ser1, active compounds read low 0.995 | S. cerevisiae deletion strains, locus YOR231W, strain MKK1, active compounds read low 0.958 | S. cerevisiae deletion strains, locus YOR265W, strain rbl2, active compounds read low 0.979 | S. cerevisiae deletion strains, locus YOR270C, strain vph1, active compounds read low 1.01 | S. cerevisiae deletion strains, locus YOR290C, strain snf2, active compounds read low 0.983 | S. cerevisiae deletion strains, locus YOR316C, strain cot1, active compounds read low 0.989 | S. cerevisiae deletion strains, locus YPL051W, strain arl3, active compounds read low 0.988 | S. cerevisiae deletion strains, locus YPL055C, strain LGE1, active compounds read low 0.993 | S. cerevisiae deletion strains, locus YPL078C, strain atp4, active compounds read low 0.961 | S. cerevisiae deletion strains, locus YPL106C, strain sse1, active compounds read low 0.894 | S. cerevisiae deletion strains, locus YPL240C, strain hsp82, active compounds read low 0.974 | S. cerevisiae deletion strains, locus YPL241C, strain CIN2, active compounds read low 0.999 | S. cerevisiae deletion strains, locus YPL256C, strain CLN2, active compounds read low 0.95 | S. cerevisiae deletion strains, locus YPR119W, strain clb2, active compounds read low 0.992 | S. cerevisiae deletion strains, locus YPR141C, strain kar3, active compounds read low 0.99 | S. cerevisiae deletion strains, locus YPR163C, strain tif3, active compounds read low 0.981 | S. cerevisiae deletion strains, locus YPR167C, strain met16, active compounds read low 0.982 | S. cerevisiae deletion strains, strain wtn01, active compounds read low 0.981 | S. cerevisiae strains, strain wild type, active compounds read low 1.02
